Assay results published in PubChem BioAssay (NCATS).
Values joined by “and” are separate entries in the source; they are usually repeats but may differ in a detail not shown here. Equal entries are not always repeated. A number with no mark means an inactive call. Records with an inconclusive call do not appear. A call without a number means that no potency is given here. Active and inactive are the calls of the source. Unless noted, calls come from the whole dose curve; as a rule, active = well fitted curve in the direction sought with a large enough effect; inconclusive = small, poorly fitted or top-dose-only effect, or another doubt; inactive = no such curve, though single readings can be large; an effect the other way counts as inactive or inconclusive.

Columns and labels:
[1] = biological target: ATP-dependent 6-phosphofructokinase (Trypanosoma brucei brucei) (UniProt O15648); assay: qHTS Assay to Find Inhibitors of T. brucei phosphofructokinase: hit validation (AID 492961);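 note: luminescence reports ADP formed as PFK phosphorylates fructose-6-phosphate with ATP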
How it was run: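 PFK 1.25 nM, F6P 0.5 mM, ATP 0.1 mM, MgCl2 5 mM, 0.1 M TEA pH 8.0, Tween20 0.01%, BSA 0.1%; 45 min RT. ADP-Glo two-step detection, luminescence. qHTS titration; curve fitting with curve-class categorization.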

[2] = tested on: 3D7; assay: qHTS profiling for inhibitors of Plasmodium falciparum proliferation (AID 504749); note: nearly all actives have a fitted effect of over 60% in size; note: potency is the fitted concentration of half-maximal effect; conditions: P. falciparum in erythrocytes, SYBR Green DNA, 72 h; series mostly up to 28.7 µM
How it was run: (§1)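 P. falciparum-infected erythrocytes (0.3% parasitemia, 2.5% hematocrit final) were exposed to compounds for 72 h at 37 C in 5% CO2, then lysed with SYBR Green buffer overnight at room temperature; parasite DNA fluorescence was normalized to artemisinin and DMSO controls.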

[3] = tested on: AS120; assay: as above; conditions: P. falciparum in erythrocytes, SYBR Green DNA, 72 h; series mostly up to 28.7 µM
How it was run: as §1

[4] = tested on: ATS189; assay: as above; conditions: P. falciparum in erythrocytes, SYBR Green DNA, 72 h; series mostly up to 28.7 µM
How it was run: as §1

[5] = tested on: CP185; assay: as above; conditions: P. falciparum in erythrocytes, SYBR Green DNA, 72 h; series mostly up to 28.7 µM
How it was run: as §1

[6] = tested on: CP191; assay: as above; conditions: P. falciparum in erythrocytes, SYBR Green DNA, 72 h; series mostly up to 28.7 µM
How it was run: as §1

[7] = tested on: CP192; assay: as above; conditions: P. falciparum in erythrocytes, SYBR Green DNA, 72 h; series mostly up to 28.7 µM
How it was run: as §1

[8] = tested on: CP194; assay: as above; conditions: P. falciparum in erythrocytes, SYBR Green DNA, 72 h; series mostly up to 28.7 µM
How it was run: as §1

[9] = tested on: CP201; assay: as above; conditions: P. falciparum in erythrocytes, SYBR Green DNA, 72 h; series mostly up to 28.7 µM
How it was run: as §1

[10] = tested on: CP203; assay: as above; conditions: P. falciparum in erythrocytes, SYBR Green DNA, 72 h; series mostly up to 28.7 µM
How it was run: as §1

[11] = tested on: CP247; assay: as above; conditions: P. falciparum in erythrocytes, SYBR Green DNA, 72 h; series mostly up to 28.7 µM
How it was run: as §1

[12] = tested on: CP291; assay: as above; conditions: P. falciparum in erythrocytes, SYBR Green DNA, 72 h; series mostly up to 28.7 µM
How it was run: as §1

[13] = tested on: CP305; assay: as above; conditions: P. falciparum in erythrocytes, SYBR Green DNA, 72 h; series mostly up to 28.7 µM
How it was run: as §1

[14] = tested on: HB3; assay: as above; conditions: P. falciparum in erythrocytes, SYBR Green DNA, 72 h; series mostly up to 28.7 µM
How it was run: as §1

[15] = tested on: P94_40; assay: as above; conditions: P. falciparum in erythrocytes, SYBR Green DNA, 72 h; series mostly up to 28.7 µM
How it was run: as §1

[16] = tested on: PC49; assay: as above; conditions: P. falciparum in erythrocytes, SYBR Green DNA, 72 h; series mostly up to 28.7 µM
How it was run: as §1

[17] = tested on: TAB113; assay: as above; conditions: P. falciparum in erythrocytes, SYBR Green DNA, 72 h; series mostly up to 28.7 µM
How it was run: as §1

[18] = biological target: Glucocorticoid receptor (Homo sapiens) (UniProt P04150); assay: GR-EFC Redistribution (AID 451; calls by dose curve; note: potency is the fitted concentration of half-maximal effect); conditions: CHO-K1 GR-EFC translocation, beta-gal luminescence, 2 h
How it was run: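 CHO-K1 cells stably expressing nuclear-localized β-gal enzyme acceptor and GR fused C-terminally to the enzyme donor fragment; ligand-driven nuclear translocation restores β-gal by complementation. Compounds titrated up to 46 uM final, 2 h at 37 °C; luminescence read.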

[19] = biological target: Mitogen-activated protein kinase 10 (Mus musculus) (UniProt Q61831); assay: JNK3 AlphaScreen Assay (AID 530; active = well fitted curve in either direction with a large enough effect, not every such curve was filed as active;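 note: kinase came from lysate of stimulated human HepG2 cells; signal reports phosphorylation of biotinylated GST-cJun 1-79 at Ser73 with 10 µM ATP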)
How it was run: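 JNK3 came from HepG2 lysates pre-activated with IL-1beta and TNF-alpha and phosphorylated biotinylated GST-cJun (1-79) at 10 uM ATP, pH 7.6, room temperature. Compounds were titrated. AlphaScreen signal used anti-phospho-cJun (Ser73) antibody.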

[20] = biological target: 3',5'-cyclic-AMP phosphodiesterase 4B (Homo sapiens) (UniProt Q07343); assay: qHTS Assay for Inhibitors of PDE-IV (AID 607; active = well fitted activation curve with a large enough effect in the main read-out, with a control signal flat, not every such curve was filed as active)
How it was run: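 ACTOne HEK293 cells carry a modified cAMP-gated CNG channel and express endogenous PDE4; plated 1000 cells/well, compounds up to 22.9 uM final. Membrane-potential dye fluorescence (ex 535/em 590) was read; parental cells received 10 uM forskolin + 100 uM RO 20-1724.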

Chain of Glucocorticoid receptor (Homo sapiens) (P04150 whole entry, looked up, the tested form may be a part): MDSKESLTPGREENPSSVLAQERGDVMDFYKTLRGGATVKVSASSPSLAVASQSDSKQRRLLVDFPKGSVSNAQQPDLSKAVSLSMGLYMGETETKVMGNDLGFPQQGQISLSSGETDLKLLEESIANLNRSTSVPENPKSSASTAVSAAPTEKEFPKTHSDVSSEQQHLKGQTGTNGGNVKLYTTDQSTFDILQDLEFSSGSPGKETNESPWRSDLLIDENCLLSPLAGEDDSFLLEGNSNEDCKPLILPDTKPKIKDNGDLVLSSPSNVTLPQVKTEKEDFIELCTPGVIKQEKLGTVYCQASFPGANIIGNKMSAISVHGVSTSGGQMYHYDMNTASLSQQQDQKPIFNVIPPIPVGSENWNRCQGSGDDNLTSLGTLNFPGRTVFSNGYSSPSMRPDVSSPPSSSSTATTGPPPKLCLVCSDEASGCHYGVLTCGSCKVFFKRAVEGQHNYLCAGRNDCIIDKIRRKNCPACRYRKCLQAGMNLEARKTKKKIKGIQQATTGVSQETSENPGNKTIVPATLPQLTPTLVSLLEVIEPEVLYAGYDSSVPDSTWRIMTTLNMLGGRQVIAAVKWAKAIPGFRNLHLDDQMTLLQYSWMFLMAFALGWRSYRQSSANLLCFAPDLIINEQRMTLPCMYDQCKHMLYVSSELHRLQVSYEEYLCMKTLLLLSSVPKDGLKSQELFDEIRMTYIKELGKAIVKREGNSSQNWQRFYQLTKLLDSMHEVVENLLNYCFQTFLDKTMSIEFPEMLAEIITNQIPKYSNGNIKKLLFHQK
Chain of 3',5'-cyclic-AMP phosphodiesterase 4B (Homo sapiens) (Q07343 whole entry, looked up): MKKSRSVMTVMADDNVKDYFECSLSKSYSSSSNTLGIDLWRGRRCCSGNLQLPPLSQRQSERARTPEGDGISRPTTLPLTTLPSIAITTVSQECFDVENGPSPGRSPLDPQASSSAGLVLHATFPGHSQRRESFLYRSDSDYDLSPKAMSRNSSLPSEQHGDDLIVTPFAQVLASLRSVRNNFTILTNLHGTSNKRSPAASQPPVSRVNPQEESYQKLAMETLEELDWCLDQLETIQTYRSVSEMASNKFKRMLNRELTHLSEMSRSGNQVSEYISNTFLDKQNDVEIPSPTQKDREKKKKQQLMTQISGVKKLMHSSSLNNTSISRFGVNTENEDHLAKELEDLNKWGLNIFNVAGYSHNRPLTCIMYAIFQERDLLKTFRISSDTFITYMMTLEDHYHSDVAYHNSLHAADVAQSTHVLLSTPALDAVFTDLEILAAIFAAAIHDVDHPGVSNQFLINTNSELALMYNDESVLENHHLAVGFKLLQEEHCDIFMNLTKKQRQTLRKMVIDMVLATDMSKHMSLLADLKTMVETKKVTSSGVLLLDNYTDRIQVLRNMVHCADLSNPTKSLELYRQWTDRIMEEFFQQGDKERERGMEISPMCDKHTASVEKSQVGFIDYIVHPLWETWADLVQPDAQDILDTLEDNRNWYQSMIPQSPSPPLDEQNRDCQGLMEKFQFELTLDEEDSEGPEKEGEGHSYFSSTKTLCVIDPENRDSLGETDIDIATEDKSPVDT
Chain of ATP-dependent 6-phosphofructokinase (Trypanosoma brucei brucei) (O15648 whole entry, looked up): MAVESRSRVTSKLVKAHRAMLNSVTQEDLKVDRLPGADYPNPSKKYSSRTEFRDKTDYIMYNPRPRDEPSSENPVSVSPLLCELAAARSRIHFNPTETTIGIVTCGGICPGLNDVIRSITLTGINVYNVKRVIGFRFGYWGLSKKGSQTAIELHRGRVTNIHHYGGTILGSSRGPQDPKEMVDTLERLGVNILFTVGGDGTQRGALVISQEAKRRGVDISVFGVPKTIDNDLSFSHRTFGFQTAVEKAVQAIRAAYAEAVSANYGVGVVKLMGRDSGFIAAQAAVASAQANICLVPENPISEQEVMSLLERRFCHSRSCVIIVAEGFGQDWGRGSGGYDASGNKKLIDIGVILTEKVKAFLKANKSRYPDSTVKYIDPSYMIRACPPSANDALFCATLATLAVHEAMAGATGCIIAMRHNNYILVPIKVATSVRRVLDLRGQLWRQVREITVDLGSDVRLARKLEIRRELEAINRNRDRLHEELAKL

## CO[C@H]1/C=C/O[C@@]2(C)Oc3c(C)c(O)c4c(O)c(c(/C=N\N5CCN(C6CCCC6)CC5)c(O)c4c3C2=O)NC(=O)/C(C)=C\C=C\[C@H](C)[C@H](O)[C@@H](C)[C@@H](O)[C@@H](C)[C@H](OC(C)=O)[C@@H]1C
[1]
  outcome: inactive
[2]
  Potency: 1.26 µM (active)
[3]
  Potency: 0.126 µM (active)
[4]
  Potency: 1.41 µM (active)
[5]
  Potency: 1.58 µM (active)
[6]
  Potency: 1 µM (active)
[7]
  Potency: 4.78 µM (active)
[8]
  Potency: 4.26 µM (active)
[9]
  Potency: 5.36 µM (active)
[10]
  Potency: 3.79 µM (active)
[11]
  Potency: 1.41 µM (active)
[12]
  Potency: 4.26 µM (active)
[13]
  Potency: 4.78 µM (active)
[14]
  Potency: 0.794 µM (active)
[15]
  Potency: 0.224 µM (active)
[16]
  Potency: 0.708 µM (active)
[17]
  Potency: 0.282 µM (active)

## C=C1/C(=C\C=C2/CCC[C@]3(C)[C@@H]([C@H](C)CCCC(C)(C)O)CC[C@@H]23)C[C@@H](O)C[C@@H]1O
[1]
  outcome: inactive
[2]
  Potency: inactive
[3]
  Potency: inactive
[4]
  Potency: inactive
[5]
  Potency: inactive
[6]
  Potency: inactive
[7]
  Potency: inactive
[8]
  Potency: inactive
[9]
  Potency: inactive
[10]
  Potency: inactive
[11]
  Potency: inactive
[12]
  Potency: inactive
[13]
  Potency: inactive
[14]
  Potency: inactive
[15]
  Potency: inactive
[16]
  Potency: inactive
[17]
  Potency: inactive

## CC(C)n1c(/C=C/[C@H](O)C[C@H](O)CC(=O)O)c(-c2ccc(F)cc2)c2ccccc21
[1]
  outcome: inactive

## N=C1Sc2ccccc2C2=NCCCN12
[18]
  Potency: > 46 µM
[19]
  outcome: inactive
[20]
  Potency: inactive

## NCCC(=O)NCCc1cnc[nH]1
[18]
  Potency: > 46 µM and > 20.6 µM
[19]
  outcome: inactive
[20]
  Potency: inactive

## NCCNC(=O)c1ccc(Cl)cc1
[18]
  Potency: > 46 µM
[19]
  outcome: inactive
[20]
  Potency: inactive

## N=C(N)SCCc1cccc(CCSC(=N)N)c1
[18]
  Potency: > 46 µM
[19]
  outcome: inactive
[20]
  Potency: inactive

## O=C(Cc1ccc(Cl)c(Cl)c1)OCCN1CCCC1
[18]
  Potency: > 46 µM
[19]
  outcome: inactive
[20]
  Potency: inactive

## CN=C(N)NCCCC(N)C(=O)O (centres undefined)
[1]
  outcome: inactive
[2]
  Potency: inactive
[3]
  Potency: inactive
[4]
  Potency: inactive
[5]
  Potency: inactive
[6]
  Potency: inactive
[7]
  Potency: inactive
[8]
  Potency: inactive
[9]
  Potency: inactive
[10]
  Potency: inactive
[11]
  Potency: inactive
[12]
  Potency: inactive
[13]
  Potency: inactive
[14]
  Potency: inactive
[15]
  Potency: inactive
[16]
  Potency: inactive
[17]
  Potency: inactive

## CN1C(=O)CCC1c1cccnc1 (centres undefined)
[1]
  outcome: inactive
[2]
  Potency: inactive
[3]
  Potency: inactive
[4]
  Potency: inactive
[5]
  Potency: inactive
[6]
  Potency: inactive
[7]
  Potency: inactive
[8]
  Potency: inactive
[9]
  Potency: inactive
[10]
  Potency: inactive
[11]
  Potency: inactive
[12]
  Potency: inactive
[13]
  Potency: inactive
[14]
  Potency: inactive
[15]
  Potency: inactive
[16]
  Potency: inactive
[17]
  Potency: inactive
